Here are results for 43 sequences from PMC7819943, “Rice protein-binding microarrays: a tool to detect cis-acting elements near promoter regions in rice”.

The full ranking holds about 39,000 sequences; the median of “fluorescence intensity (a.u.)” is about 4,300, and the highest 2% start at about 39,000. The list comes from a sample in which the highest values are over-represented; it also holds similar and randomly drawn sequences.

The target of this assay is T1, OsSMF1 (Oryza sativa, UniProt Q6ZLB0 1-436).
T1 sequence: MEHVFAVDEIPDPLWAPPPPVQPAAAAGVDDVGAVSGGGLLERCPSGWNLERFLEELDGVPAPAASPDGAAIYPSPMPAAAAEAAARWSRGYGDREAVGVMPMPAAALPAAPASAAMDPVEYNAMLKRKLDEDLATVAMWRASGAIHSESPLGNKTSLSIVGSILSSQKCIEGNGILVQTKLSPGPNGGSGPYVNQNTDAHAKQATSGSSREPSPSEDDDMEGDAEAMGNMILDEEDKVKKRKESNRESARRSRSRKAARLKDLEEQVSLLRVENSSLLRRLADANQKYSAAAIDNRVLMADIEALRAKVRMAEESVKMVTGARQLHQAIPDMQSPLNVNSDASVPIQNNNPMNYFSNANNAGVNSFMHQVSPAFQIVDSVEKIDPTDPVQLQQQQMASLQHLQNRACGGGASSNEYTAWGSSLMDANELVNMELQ
The assay is described as follows: protein-binding microarray (RPBM); PBS, 2% BSA, 51.3 ng/ul salmon testes DNA, 50 uM zinc acetate, 200 nM TF, 25 C, 1 h; high values mean tight binding. The following applies: protein: recombinant; tags: N-terminal polyhistidine and DsRed monomer fusion (pET32a); chain copies: 2; label: CyDye5-dUTP incorporated in the synthesized complementary strand; 3' TTTTT single-stranded linker to array surface; dsDNA, one strand shown. The method in brief:
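Per-feature fluorescence intensity (arbitrary units), read on an Axon 4000B scanner, is the binding signal. Transcription factors carrying an N-terminal polyhistidine tag and DsRed fusion were expressed in E. coli BL21-CodonPlus and purified on Ni–NTA. A custom Agilent array, made double-stranded by primer extension with Cy5-dUTP and blocked with 2% BSA, was incubated with 200 nM protein in PBS, 2% BSA, salmon testes DNA and 50 µM zinc acetate at 25 °C for 1 h and then washed.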
Take “GAAGGAGAGGAGGAGAGGAGAGGAGAGAGGGAGGCAGCAGCGGAGTCACCTAGTGCAG”: the binding signal was 3280 fluorescence intensity (a.u.).
For “GGGCGGAGCGGGGCGGAGGGAGAGGAGGGAGAGGAGGGAGCGGAGTCACCTAGTGCAG”, the binding signal was 4920 fluorescence intensity (a.u.).
As to “GCCGCGCCGTCCTGTGTGTGCGTGGCGCCAATGCATGCTACGGAGTCACCTAGTGCAG”, the binding signal was 3590 fluorescence intensity (a.u.).
Consider “AAACCCAAGCAAACCAGCAGCTACTAAGCAAAGCACAACCCGGAGTCACCTAGTGCAG”, for which the binding signal is 33900 fluorescence intensity (a.u.).
The value for “TTGCCACGTAATCGCTACGTCAATGCCACGTGGGACGGAGCGGAGTCACCTAGTGCAG” was 43800 fluorescence intensity (a.u.); that for “CGGGAGAGAGATCAGATGCGGCATGGCGTGGCCGTGGCGTCGGAGTCACCTAGTGCAG” was 3380 fluorescence intensity (a.u.).
The value for “CGCGCGAGTGCTAGGAAGCTGAGTCACGCCCGCCCTCCTCCGGAGTCACCTAGTGCAG” was 10700 fluorescence intensity (a.u.); that for “ACGTGCTCAGTCATCATCCTCATGGCCGTTCCTTGCCGAACGGAGTCACCTAGTGCAG” was 6930 fluorescence intensity (a.u.).
Next, “AGAAGACAACAGTGAGGAACTGAGGACACGTGTACTTGGACGGAGTCACCTAGTGCAG”: 12600 fluorescence intensity (a.u.); “CGTACGGATATGCCCACGTGGCGAAGTCCCACGACGCCACCGGAGTCACCTAGTGCAG”: 9930 fluorescence intensity (a.u.).
Take “GCCCAGCGTGCACGGCGCGACGGACTCGCGCGGCACTAGCCGGAGTCACCTAGTGCAG”: the binding signal was 5790 fluorescence intensity (a.u.).
The value for “GTCACATCATCATGCATTAATAAAATGCCACGTCATCATCCGGAGTCACCTAGTGCAG” was 50000 fluorescence intensity (a.u.); that for “AATCATTTTATTTGACTAATACACGTCAGGATTGAATGAGCGGAGTCACCTAGTGCAG” was 4880 fluorescence intensity (a.u.).
The value for “GCATGCATTGCCTCTTGCTCGCCTACGTGGTAATGAAAACCGGAGTCACCTAGTGCAG” was 6560 fluorescence intensity (a.u.).
The value for “AAAGAACGCAGCCTTAGAAGGAGACAGCTCATGGAGCAAGCGGAGTCACCTAGTGCAG” was 5000 fluorescence intensity (a.u.); that for “GAAATTTTCAGGGTGTTACATAGATCAACTGAATTCCTTACGGAGTCACCTAGTGCAG” was 3550 fluorescence intensity (a.u.); that for “CAAATAGAACATAGCCATACGAAATGACTCACTAACCTCTCGGAGTCACCTAGTGCAG” was 4910 fluorescence intensity (a.u.).
In the case of “TAAAATTATTATATTTTATAAGAAAGGTAACAAGTAAACACGGAGTCACCTAGTGCAG”, the binding signal is 28600 fluorescence intensity (a.u.).
Next, “AAAGCGTTCCGCGGCGCCGCCGTGGCGTCCGGCGTCCGGCCGGAGTCACCTAGTGCAG”: 3900 fluorescence intensity (a.u.); “TCCTTCAAGAATCCTATACTTCTTAAATCAGGAACATAATCGGAGTCACCTAGTGCAG”: 8910 fluorescence intensity (a.u.); “TGTACATTGTTTGAACTAATCAGTAATCATCACAGTGGTTCGGAGTCACCTAGTGCAG”: 3160 fluorescence intensity (a.u.).
Take “GGATTGACGGGGACGCGGTGGTGGCGCCAACGGATGGACGCGGAGTCACCTAGTGCAG”: the binding signal was 6220 fluorescence intensity (a.u.).
In the case of “TAACTTCTTGCAGAAATGCCTCGTCATCGGTGACGCCGTTCGGAGTCACCTAGTGCAG”, the binding signal is 4870 fluorescence intensity (a.u.).
Next, “AAAAGACTGGAATACGTGGCGAACAAACTTTATTACACAACGGAGTCACCTAGTGCAG”: 6740 fluorescence intensity (a.u.); “CCCGTCGTTGTCCACCCCGTCCCATTCCACGACCGTCGTCCGGAGTCACCTAGTGCAG”: 3390 fluorescence intensity (a.u.); “GCTTCTGCTGTGGCTGTGCTGAGCTTTCACAGTCACAGCCCGGAGTCACCTAGTGCAG”: 3550 fluorescence intensity (a.u.).
The value for “AGTAAAAGGAGCCACGTAGGCGCCACGTCATCCAAAACCACGGAGTCACCTAGTGCAG” was 47600 fluorescence intensity (a.u.).
As to “AACGACGGCGAATTCTACCTCCCCGGGTATCTGGACCTCGCGGAGTCACCTAGTGCAG”, the binding signal is 42900 fluorescence intensity (a.u.).
For “GCCAATGCCATGTCCTCTGCGGCCTGCTTGCTGGTGAACTCGGAGTCACCTAGTGCAG”, the binding signal is 46600 fluorescence intensity (a.u.).
The value for “AATCTATATGTTATCGTCCTCCTCTTGCGTGTGGCTAGTTCGGAGTCACCTAGTGCAG” was 3750 fluorescence intensity (a.u.); that for “AGATCCCGAATTCGTGCCACGTGATCTGCCGTCGTGTATTCGGAGTCACCTAGTGCAG” was 6050 fluorescence intensity (a.u.).
On to “GCTAGCTATTGTTGATTTGTCGTGTTGTAATATATACACTCGGAGTCACCTAGTGCAG”, for which the binding signal is 4680 fluorescence intensity (a.u.).
Next, “AATATCATCCGTGTCACTACCTAGCTCCTGCATGCTCTGCCGGAGTCACCTAGTGCAG”: 4560 fluorescence intensity (a.u.); “AGAAGCGCGCCGAGGAGGCCCGCTCGTTCAACCGCGCCGCCGGAGTCACCTAGTGCAG”: 65500 fluorescence intensity (a.u.).
For “TTTTCAATTGTACATTGAGTCATTGACAATGCACAATTTACGGAGTCACCTAGTGCAG”, the binding signal was 3680 fluorescence intensity (a.u.).
Next, “GATCTGACCTCCTCAGCCTCCTTCCCCAACTGTTCCACGCCGGAGTCACCTAGTGCAG”: 44800 fluorescence intensity (a.u.); “TGATGGCCGGTGATCAGTGGCATGTGCATGTTATATTATTCGGAGTCACCTAGTGCAG”: 3260 fluorescence intensity (a.u.); “TTTGCGAACGTAATTCCATTAATTAAACACACGTCTATATCGGAGTCACCTAGTGCAG”: 3220 fluorescence intensity (a.u.).
The value for “ACTCCCTCGACGGTTTTGGAGGGCGATTTTGCTGACGTGGCGGAGTCACCTAGTGCAG” was 47600 fluorescence intensity (a.u.).
As for “AGCAGTAACCACGAAAGCGCTCGGCTCCACACGCCACGCACGGAGTCACCTAGTGCAG”, the binding signal was 3280 fluorescence intensity (a.u.).
Next, “TCCCGCTCACCACCACGCCACGTCACCGATCCGCGCAACCCGGAGTCACCTAGTGCAG”: 22400 fluorescence intensity (a.u.); “ATATTCTGATATGTCAATATTATTGTGTATGATTGATTGTCGGAGTCACCTAGTGCAG”: 46700 fluorescence intensity (a.u.); “TCCATGCTGGTTTTAGTCCTACGTGACAATACAGTCAGCACGGAGTCACCTAGTGCAG”: 5640 fluorescence intensity (a.u.).
